From PubChem BioAssay (NCATS) come the findings set out here.

Each structure is given as a SMILES string. Inconclusive results are not listed. Where a call stands in place of a potency, no number is given. Calls of active or inactive are those of the source. Calls follow the shape of the dose curve; as a rule, active = well fitted curve in the direction sought with a large enough effect; inconclusive = small, poorly fitted or top-dose-only effect, or another doubt; inactive = no such curve, though single readings can be large; an effect the other way counts as inactive or inconclusive.

The subject of experiment [1] is Zika virus NS2B-NS3 protease. Put plainly: Primary screen GU AMC qHTS for Zika virus inhibitors (AID 1347154). Also: nearly all actives have a fitted effect of over 70% in size. To be noted: Zika NS2B-NS3 unlinked protease, AMC fluorogenic substrate; series mostly up to 54.1 µM. In short, it runs like this: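 Unlinked Zika NS2B hydrophilic domain–NS3 protease complex at 25 nM in 10 mM Tris-HCl pH 8.0, 0.01% Tween 20, with an AMC peptide substrate. Fluorescence change (340/450 nm) over 15 min at room temperature, normalized to controls, fitted to 4-parameter Hill.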

Experiment [2] deals with Zika virus NS2B-NS3 protease (unlinked complex). Put plainly: Primary screen GU Rhodamine qHTS for Zika virus inhibitors: Unlinked NS2B-NS3 protease assay (AID 1347159). Also: nearly all actives have a fitted effect of over 60% in size. Also: potency is read from the fitted curve at half-maximal effect. To be noted: Recombinant ZIKV NS2B-NS3 protease, Rhodamine110 substrate fluorescence; series mostly up to 107 µM. In short, it runs like this: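 Noncovalent NS2B hydrophilic domain/NS3 protease complex (25 nM final) in 10 mM Tris-HCl pH 8.0, 0.01% Tween 20, preincubated 15 min with compounds (up to 114 microM), then 1.5 microM Rhodamine110 substrate. Fluorescence change over 15 min fitted to 4-parameter Hill.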

Experiment [3] can be described thus: Confirmatory screen GU Rhodamine qHTS for Zika virus inhibitors qHTS (AID 1347157). Also: nearly all actives have a fitted effect of over 70% in size. To be noted: purified enzyme assay, Rhodamine110 substrate fluorescence, 15 min; series mostly up to 114 µM. In short, it runs like this: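 Buffer 10 mM Tris-HCl pH 8.0, 0.01% Tween 20. Unlinked protease 25 nM; compound preincubation 15 min, RT, protected from light. Substrate Rhod110, 1.5 microM; ~15% conversion in 15 min.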
(In qHTS, concentration-response curves come from the screen itself.)

With `O=C(O)c1ccc2c(c1)nc(Nc1cccc(Cl)c1)c1ccncc12`, the Potency entry in experiment [1] was “inactive”. Further, the Potency in experiment [2] is 39.8 µM (active).

For the molecule `Nc1ncnc2c1c(-c1cccc(OCc3ccccc3)c1)cn2C1CC(CN2CCCC2)C1` (stereo not drawn), the Potency entry in experiment [1] and in experiment [2] was “inactive” in each case.

`CCc1cc2c(cc1N1CCC(N3CCOCC3)CC1)C(C)(C)c1[nH]c3cc(C#N)ccc3c1C2=O`: the Potency result in experiment [1] and in experiment [2] was “inactive” in each case.

With `CNC(=O)c1cc(Oc2ccc(NC(=O)Nc3cc(C(C)(C)C)nn3-c3ccc4ncccc4c3)c(F)c2)ccn1`, the Potency result in experiment [1] and in experiment [2] was “inactive” throughout.

`NC1(Cc2ccc(Cl)cc2)CCN(c2ncnc3[nH]ccc23)CC1`: the Potency result in experiment [1] and in experiment [2] was “inactive” throughout.

With `O=C(c1ccc(Nc2nccc(-c3cc4ccccc4s3)n2)cc1)N1CCC(N2CCCC2)CC1`, the Potency entry in experiment [1] and in experiment [2] was “inactive” throughout.

For the molecule `COc1cc2c(cc1-c1c(C)noc1C)ncc1[nH]c(=O)n([C@H](C)c3ccccn3)c12`, the Potency result in experiment [3] and in experiment [2] was “inactive” each time.

For the molecule `Cc1cn2cc(C(=O)N(C)CCO)cc(N[C@@H]3CCOc4cccc(C)c43)c2n1`, the Potency result in experiment [1] and in experiment [2] was “inactive” throughout.

Take `c1nc2nc(Nc3ccc(N4CCOCC4)cc3)nc(NC3CCCCC3)c2[nH]1`: the Potency entry in experiment [1] and in experiment [2] was “inactive” in each case.

As to `CCN(CC)CCNC(=O)c1ccc2nc(-c3ccccc3)c(-c3ccc(CN4CCC(n5c(=O)[nH]c6ccccc65)CC4)cc3)nc2c1`, the Potency entry in experiment [1] and in experiment [2] was “inactive” each time.

Regarding `Nc1ccccc1NC(=O)c1ccc(CNc2nccc(-c3cccnc3)n2)cc1`, the Potency result in experiment [1] and in experiment [2] was “inactive” in each case.

For the molecule `CC(O)C1C(=O)N2C(C(=O)O)=C(SC3CNC(C(=O)N(C)C)C3)C(C)C12` (stereo not drawn), the Potency result in experiment [1] and in experiment [2] was “inactive” throughout.

For `O=C(O)CCCc1c[nH]c2ccccc12`, the Potency entry in experiment [1] and in experiment [2] was “inactive” throughout.

Consider `COc1ccc2c(OCc3nnc4ccc(-c5ccccc5)nn34)ccnc2c1`, for which the Potency result in experiment [1] and in experiment [2] was “inactive” in each case.

Consider `CCCNC(=O)Nc1ccc(Oc2ncnc3cc(OC)c(OC)cc23)cc1Cl`, for which the Potency entry in experiment [1] and in experiment [2] was “inactive” throughout.

Regarding `O=C(CCCCCCC(=O)Nc1ccc([C@H]2O[C@@H](CSc3nc(-c4ccccc4)c(-c4ccccc4)o3)C[C@@H](c3ccc(CO)cc3)O2)cc1)NO`, the Potency in experiment [2] is 8.91 µM (active).

For `Cc1ccc2nc(NC(=O)CSc3nc4c(c(=O)n3-c3ccccc3)SCC4)sc2c1`, in experiment [2], the Potency result was “inactive”.

`Cc1cc(Nc2nc(N[C@@H](C)c3ccc(F)cc3)c(C#N)cc2F)n[nH]1`: in experiment [2], the Potency entry was “inactive”.

Consider `Cc1cc(Nc2cc(CN3CCOCC3)c3nc(C)c(Cc4ccc(Cl)cc4F)n3n2)n[nH]1`, for which the Potency result in experiment [1] and in experiment [2] was “inactive” throughout.

On to `Cn1c(CNc2ccc(C(=N)N)cc2)nc2cc(C(=O)N(CCC(=O)O)c3ccccn3)ccc21`, for which the Potency entry in experiment [1] and in experiment [2] was “inactive” each time.

Regarding `Cc1ccc(CN2CCNCC2)cc1NC(=O)CNc1ccc(F)c(F)c1`, the Potency entry in experiment [1] and in experiment [2] was “inactive” throughout.

As to `Nc1nc(NCCNc2ncc(-n3ccnc3)c(-c3ccc(Cl)cc3Cl)n2)ccc1[N+](=O)[O-]`, the Potency result in experiment [1] and in experiment [2] was “inactive” each time.

As to `C[C@]1(CO)CN(c2cc(C(=O)Nc3ccc4c(c3)-c3c(c(C(N)=O)nn3-c3ccc(F)cc3)CC4)c(Cl)cn2)C[C@@]1(C)CO`, in experiment [2], the Potency result was “inactive”.

For `O=C(Nc1nc2cccc(-c3ccc(CN4CCS(=O)(=O)CC4)cc3)n2n1)C1CC1`, the Potency entry in experiment [1] and in experiment [2] was “inactive” each time.

As for `COc1cc2c(NC3CCN(C(C)C)CC3)nc(C3CCCCC3)nc2cc1OCCCN1CCCC1`, the Potency entry in experiment [1] and in experiment [2] was “inactive” throughout.

With `Cn1cc(-c2[nH]c3cc(NC(=O)[C@H](N)C4CCCCC4)cc4c3c2C=NNC4=O)cn1`, the Potency entry in experiment [1] and in experiment [2] was “inactive” in each case.
